Results taken from PubChem BioAssay (NCATS).
Several values for one entry are separate records, joined by “and”; a condition that tells them apart may be missing. Identical values can stand only once. Results filed as inconclusive are left out. Activity calls are given as the source filed them. Unless noted, the call rests on the fitted dose curve; in most records, active means well fitted curve in the direction sought with a large enough effect; inconclusive means small, poorly fitted or top-dose-only effect, or another doubt; inactive means no such curve, though single readings can be large; an effect the other way counts as inactive or inconclusive.

Assays:
[1] = test system: Zika virus NS2B-NS3 protease; assay: Primary screen GU AMC qHTS for Zika virus inhibitors (AID 1347154);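 further: 0% = no-inhibitor control and -100% = no-enzyme control; nearly all actives have a fitted effect of over 70% in size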
Method in brief: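 Unlinked Zika NS2B hydrophilic domain/NS3 protease domain noncovalent complex (25 nM final) in 10 mM Tris-HCl pH 8.0, 0.01% Tween 20, with AMC peptide substrate. Fluorescence (ex 340, em 450 nm) change over 15 min, room temperature; percent inhibition fitted to 4-parameter Hill equation.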

[2] = Primary qHTS for small molecule stabilizers of the endoplasmic reticulum resident proteome: Secreted ER Calcium Modulated Protein (SERCaMP) assay (AID 1508630); further: on the % scale 0 is the no-effect control and ±100 the full control effect
Method in brief: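 The SH-SY5Y reporter protocol was run at 3 concentrations up to 38.3 uM (primary) or 11 concentrations (follow-up): 16 h compound, 100 nM thapsigargin for 4 h, then extracellular luciferase luminescence.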

[3] = AP1 Signaling Pathway (AID 357; active means well fitted curve in either direction with a large enough effect, not every such curve was filed as active;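 further: ME-180 reporter cells stimulated with EGF at its EC50 level; on the % scale 0 is the no-effect control and ±100 the full control effect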)
Method in brief: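 A ratiometric CCF4 readout (405 nm excitation; 460 and 530 nm emission) quantified AP-1-driven beta-lactamase in ME-180 cells after 5 h with compound and EC50 EGF; AC50 values were derived for activators and inhibitors.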

[4] = biological target: Cytochrome P450 1A2 (Homo sapiens) (UniProt P05177); assay: p450-cyp1a2 (AID 410; calls by dose curve;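 further: -100% = full effect of reference inhibitor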)
Method in brief: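 O-Demethylation of luciferin 6' methyl ether by human CYP1A2 is monitored as luciferase luminescence. Substrate sits at Km (100uM); enzyme is 20nM. Values are scaled to 57 uM furafylline as maximal inhibition.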

[5] = NFAT Signaling Pathway (AID 444; active means well fitted curve in either direction with a large enough effect, not every such curve was filed as active;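 further: carbachol stimulus at about its EC50 of 1 µM final; on the % scale 0 is the no-effect control and ±100 the full control effect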); conditions: Jurkat NFAT-bla M1, carbachol, beta-lactamase ratio, 5 h
Method in brief: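 Jurkat cells carrying an NFAT-driven β-lactamase reporter and co-transfected muscarinic M1 receptor were treated with compound plus carbachol (1 uM final, an EC50 level) for 5 h at 37 °C. CCF4 loading followed for 1 h at RT; 460/530 nm ratio gave %activity.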

[6] = Stat Signaling Pathway (AID 446; active means well fitted curve in either direction with a large enough effect, not every such curve was filed as active;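 further: ME-180 cervical cancer cells given 40 pM IL-6 alongside compound; SIE-controlled beta-lactamase reporter measured as 460/530 nm FRET emission ratio; on the % scale 0 is the no-effect control and ±100 the full control effect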)
Method in brief: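 Compound effects on IL-6-induced STAT reporter activity were measured in ME-180 cells. After overnight culture, cells were co-treated with 40 pM IL-6 for 5 hrs before beta-lactamase substrate loading at room temperature.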

[7] = biological target: Glucocorticoid receptor (Homo sapiens) (UniProt P04150); assay: GR-GFP Redistribution (AID 450;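 active means compounds whose dose series gives a full or clear partial fitted curve of increased nuclear translocation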; further: potency means the concentration at half of the fitted maximal effect); conditions: U2OS GR-GFP nuclear translocation, laser cytometry, 2 h
[8] = biological target: Glucocorticoid receptor (Homo sapiens) (UniProt P04150); assay: GR-EFC Redistribution (AID 451; calls by dose curve; further: potency means the concentration at half of the fitted maximal effect); conditions: CHO-K1 GR-EFC translocation, beta-gal luminescence, 2 h
Method in brief: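 CHO-K1 cells stably expressing nuclear-localized β-gal enzyme acceptor and GR fused C-terminally to the enzyme donor fragment; ligand-driven nuclear translocation restores β-gal by complementation. Compounds titrated up to 46 uM final, 2 h at 37 °C; luminescence read.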

[9] = biological target: Mitogen-activated protein kinase 10 (Mus musculus) (UniProt Q61831); assay: JNK3 AlphaScreen Assay (AID 530; active means well fitted curve in either direction with a large enough effect, not every such curve was filed as active)
Method in brief: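 Phosphorylation of biotinylated GST-cJun(1-79) at Ser73 is measured by AlphaScreen proximity luminescence. Enzyme is JNK3 in HepG2 lysates activated with interleukin-1beta and tumor necrosis factor alpha; ATP is 10 uM final.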

[10] = biological target: 3',5'-cyclic-AMP phosphodiesterase 4B (Homo sapiens) (UniProt Q07343); assay: qHTS Assay for Inhibitors of PDE-IV (AID 607; active means well fitted activation curve with a large enough effect in the main read-out, with a control signal flat, not every such curve was filed as active; further: % of control where 0% means no effect)
Method in brief: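 ACTOne HEK293 cells carry a modified cAMP-gated CNG channel and express endogenous PDE4; plated 1000 cells/well, compounds up to 22.9 uM final. Membrane-potential dye fluorescence (ex 535/em 590) was read; parental cells received 10 uM forskolin + 100 uM RO 20-1724.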

[11] = biological target: Cytochrome P450 2D6 (Homo sapiens) (UniProt P10635); assay: qHTS Assay for Inhibitors and Substrates of Cytochrome P450 2D6 (AID 891);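 further: luciferin methyl ether substrate demethylated by CYP2D6 with NADPH regeneration; on the % scale 0 is the no-effect control and ±100 the full control effect; nearly all actives have a fitted effect of over 60% in size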
Method in brief: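 Luminescent read-out of luciferin formed by 5 nM human CYP2D6 demethylating 30 uM Luciferin-ME EGE (Km level) over 60 min at room temperature after NADPH regeneration addition. Data normalized to full inhibition by 1.43 uM quinidine.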

[12] = biological target: Cytochrome P450 2C19 (Homo sapiens) (UniProt P33261); assay: qHTS Assay for Inhibitors and Substrates of Cytochrome P450 2C19 (AID 899); further: on the % scale 0 is the no-effect control and ±100 the full control effect; nearly all actives have a fitted effect of over 60% in size
Method in brief: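 Human CYP2C19 (5nM) with Luciferin-H EGE at 10uM (its KM) in 50mM KPO4 was preincubated with compound for 10 min at 37C. NADPH regeneration started a 60 min 37C reaction. Luciferin was read by luminescence, normalized to 57uM ketoconazole.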

[13] = qHTS Assay for Lipid Storage Modulators (AID 1519; calls by dose curve); conditions: Drosophila S3 cells, BODIPY lipid droplet/cell ratio, laser cytometry, cells loaded with oleic acid
Method in brief: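 Cells seeded at 5,000 per well were treated with compounds over a concentration series and loaded with oleic acid (400 uM, as added). Lipid droplet fluorescence (488 nm excitation, 500-530 nm channel) was read by laser-scanning cytometry and normalized to 20 uM Triacsin C.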

[14] = biological target: DNA dC->dU-editing enzyme APOBEC-3G (Homo sapiens) (UniProt Q9HC16); assay: qHTS for inhibitors of Vif-A3G interactions: Validation (AID 588379); further: 0% is about no effect
Method in brief: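 Yellow fluorescence (Ex 488, Em 500-530) of Vif-coexpressing HeLa A3G-eYFP cells, scanned by Acumen cytometer, reports blocked A3G degradation. Cells plated at 700/well overnight at 37 deg C before compound addition, then a further overnight compound incubation at 37 deg C.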

Chain of Glucocorticoid receptor (Homo sapiens) (P04150 whole entry, looked up, the tested form may be a part): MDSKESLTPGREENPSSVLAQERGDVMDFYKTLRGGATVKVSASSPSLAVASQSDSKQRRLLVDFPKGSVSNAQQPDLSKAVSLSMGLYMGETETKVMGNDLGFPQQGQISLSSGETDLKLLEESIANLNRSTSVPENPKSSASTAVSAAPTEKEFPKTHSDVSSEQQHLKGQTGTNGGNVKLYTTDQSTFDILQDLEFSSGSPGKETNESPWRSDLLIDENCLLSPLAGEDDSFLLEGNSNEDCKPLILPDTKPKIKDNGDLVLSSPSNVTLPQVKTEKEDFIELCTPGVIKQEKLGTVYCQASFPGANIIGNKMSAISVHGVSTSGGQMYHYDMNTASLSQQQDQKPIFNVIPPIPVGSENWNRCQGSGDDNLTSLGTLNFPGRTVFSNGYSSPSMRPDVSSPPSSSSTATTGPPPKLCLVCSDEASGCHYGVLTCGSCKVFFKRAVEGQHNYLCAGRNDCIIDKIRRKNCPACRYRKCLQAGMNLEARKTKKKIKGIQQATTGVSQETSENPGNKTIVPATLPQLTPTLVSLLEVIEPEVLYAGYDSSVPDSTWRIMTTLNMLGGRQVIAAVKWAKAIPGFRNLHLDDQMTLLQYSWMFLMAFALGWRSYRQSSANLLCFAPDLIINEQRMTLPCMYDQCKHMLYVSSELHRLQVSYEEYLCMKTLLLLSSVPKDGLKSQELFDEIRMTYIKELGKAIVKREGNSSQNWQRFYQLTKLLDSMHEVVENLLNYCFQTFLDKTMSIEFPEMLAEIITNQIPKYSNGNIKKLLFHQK
Chain of Cytochrome P450 1A2 (Homo sapiens) (P05177 whole entry, looked up): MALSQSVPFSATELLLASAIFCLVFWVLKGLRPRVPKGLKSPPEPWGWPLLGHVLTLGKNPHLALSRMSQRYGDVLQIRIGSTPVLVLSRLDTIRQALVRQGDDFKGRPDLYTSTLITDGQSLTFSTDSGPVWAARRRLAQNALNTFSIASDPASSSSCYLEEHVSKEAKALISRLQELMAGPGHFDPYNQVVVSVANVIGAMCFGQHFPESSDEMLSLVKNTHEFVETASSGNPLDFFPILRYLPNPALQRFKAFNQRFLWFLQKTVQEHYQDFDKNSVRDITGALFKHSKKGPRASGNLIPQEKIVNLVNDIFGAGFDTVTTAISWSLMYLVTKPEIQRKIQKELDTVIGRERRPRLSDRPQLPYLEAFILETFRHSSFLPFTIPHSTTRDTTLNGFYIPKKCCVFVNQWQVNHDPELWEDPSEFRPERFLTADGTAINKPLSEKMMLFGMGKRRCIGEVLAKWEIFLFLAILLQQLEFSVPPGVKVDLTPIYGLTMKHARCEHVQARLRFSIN
Chain of 3',5'-cyclic-AMP phosphodiesterase 4B (Homo sapiens) (Q07343 whole entry, looked up): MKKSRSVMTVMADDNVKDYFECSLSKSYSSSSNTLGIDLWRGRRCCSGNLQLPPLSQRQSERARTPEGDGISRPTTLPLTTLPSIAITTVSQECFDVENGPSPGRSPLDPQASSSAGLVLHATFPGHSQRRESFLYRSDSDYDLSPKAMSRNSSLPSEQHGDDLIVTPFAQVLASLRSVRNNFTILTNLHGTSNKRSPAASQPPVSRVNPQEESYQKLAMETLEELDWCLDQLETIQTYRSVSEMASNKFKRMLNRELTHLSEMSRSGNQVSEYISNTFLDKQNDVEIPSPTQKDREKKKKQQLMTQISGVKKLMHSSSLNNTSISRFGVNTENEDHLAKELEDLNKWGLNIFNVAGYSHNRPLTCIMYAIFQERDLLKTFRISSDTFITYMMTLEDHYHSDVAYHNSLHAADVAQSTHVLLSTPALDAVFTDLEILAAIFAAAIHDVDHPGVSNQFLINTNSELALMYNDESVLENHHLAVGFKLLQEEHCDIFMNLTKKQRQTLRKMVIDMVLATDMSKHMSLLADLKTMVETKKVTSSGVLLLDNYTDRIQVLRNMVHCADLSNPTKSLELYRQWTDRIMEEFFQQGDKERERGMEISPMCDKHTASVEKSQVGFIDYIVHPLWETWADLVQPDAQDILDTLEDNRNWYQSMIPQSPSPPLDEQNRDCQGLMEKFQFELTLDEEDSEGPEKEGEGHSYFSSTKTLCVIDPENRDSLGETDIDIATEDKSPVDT
Chain of DNA dC->dU-editing enzyme APOBEC-3G (Homo sapiens) (Q9HC16 whole entry, looked up): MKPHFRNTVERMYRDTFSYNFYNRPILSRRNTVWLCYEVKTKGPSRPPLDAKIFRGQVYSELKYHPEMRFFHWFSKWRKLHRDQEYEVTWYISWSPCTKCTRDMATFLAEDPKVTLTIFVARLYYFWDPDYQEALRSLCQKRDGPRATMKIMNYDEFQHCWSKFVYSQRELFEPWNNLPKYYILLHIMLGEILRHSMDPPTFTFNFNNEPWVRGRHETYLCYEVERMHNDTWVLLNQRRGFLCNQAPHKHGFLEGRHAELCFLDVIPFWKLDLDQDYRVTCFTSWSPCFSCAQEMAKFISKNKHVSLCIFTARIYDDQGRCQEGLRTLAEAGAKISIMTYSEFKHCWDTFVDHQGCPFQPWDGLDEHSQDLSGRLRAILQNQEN
Chain of Cytochrome P450 2C19 (Homo sapiens) (P33261 whole entry, looked up): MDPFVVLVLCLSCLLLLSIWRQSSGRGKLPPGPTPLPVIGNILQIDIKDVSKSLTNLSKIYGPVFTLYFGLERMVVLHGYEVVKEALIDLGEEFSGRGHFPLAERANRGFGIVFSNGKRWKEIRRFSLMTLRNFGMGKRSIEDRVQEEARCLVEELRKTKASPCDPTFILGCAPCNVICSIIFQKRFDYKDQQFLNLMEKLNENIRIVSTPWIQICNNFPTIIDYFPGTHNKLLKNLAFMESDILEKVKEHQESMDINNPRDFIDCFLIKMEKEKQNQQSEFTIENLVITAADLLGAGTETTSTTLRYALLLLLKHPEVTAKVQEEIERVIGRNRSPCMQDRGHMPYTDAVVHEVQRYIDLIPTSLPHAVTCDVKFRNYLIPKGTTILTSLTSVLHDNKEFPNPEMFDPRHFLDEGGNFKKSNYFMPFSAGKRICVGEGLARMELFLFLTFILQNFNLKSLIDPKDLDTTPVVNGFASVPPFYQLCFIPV
Chain of Cytochrome P450 2D6 (Homo sapiens) (P10635 whole entry, looked up): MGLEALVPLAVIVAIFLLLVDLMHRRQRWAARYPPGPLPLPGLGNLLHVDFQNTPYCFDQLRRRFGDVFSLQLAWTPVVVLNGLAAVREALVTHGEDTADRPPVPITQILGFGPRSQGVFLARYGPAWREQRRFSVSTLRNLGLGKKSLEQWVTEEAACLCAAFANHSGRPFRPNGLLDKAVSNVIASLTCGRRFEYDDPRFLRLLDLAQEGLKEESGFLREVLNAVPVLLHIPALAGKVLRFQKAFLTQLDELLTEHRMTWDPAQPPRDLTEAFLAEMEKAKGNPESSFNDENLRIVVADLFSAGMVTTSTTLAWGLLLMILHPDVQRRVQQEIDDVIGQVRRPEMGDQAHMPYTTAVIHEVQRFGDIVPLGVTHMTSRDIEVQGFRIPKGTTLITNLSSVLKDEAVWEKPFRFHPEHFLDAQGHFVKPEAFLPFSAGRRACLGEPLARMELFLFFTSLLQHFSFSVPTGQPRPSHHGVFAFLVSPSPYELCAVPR

CC[C@H](C)[C@H](NC(=O)[C@H](CCCN=C(N)N)NC(=O)[C@H](CCCN=C(N)N)NC(=O)[C@H](CC(C)C)NC(=O)[C@H](Cc1ccccc1)NC(=O)CNC(=O)CNC(=O)[C@@H](N)Cc1ccc(O)cc1)C(=O)N[C@@H](CCCN=C(N)N)C(=O)N1CCC[C@H]1C(=O)N[C@@H](CCCCN)C(=O)N[C@@H](CC(C)C)C(=O)N[C@@H](CCCCN)C(=O)O
inactive: activity change, negative = inhibition [1] 3.59% [at 6.83 µM] | activity change, negative = inhibition [2] -25.4% [at 3.88 µM]

CCCCC[C@@H](/C=C/C=C\CCCCCCCC(=O)O)OO
inactive: activity change, negative = inhibition [1] 3.22% [at 0.59 µM] | activity change, negative = inhibition [2] -19.4% [at 0.478 µM]

NC[C@@H](CC(=O)O)c1ccc(Cl)cc1
10.6%: max response ([13]; measured here: lipid channel max response)
11.7%: max response ([13]; measured here: cell count channel max response)
inactive: outcome [3] | Potency [4] | activity change, negative = inhibition ([5]; at 17.2 µM (top of the series)) -1.76% | activity change, negative = inhibition ([5]; at 38 µM (top of the series)) -6.39% | outcome [6] | Potency [7] > 20.6 µM and > 46 µM | Potency [8] > 20.6 µM and > 46 µM | outcome [9] | Potency [10] | Potency [11] | Potency [12] | activity change, negative = inhibition ([13]; at 25.7 µM (top of the series)) 0.101% | Potency [14] | Potency [1] | Potency [2]

CCOc1cncc(/C=C/CCNC)c1
inactive: Potency [1] | Potency [2]

O[C@@H]1CCCC[C@@H]1N1CCC(c2ccccc2)CC1
inactive: Potency [1] | Potency [2]
